# Shown are actives, neighbours in structure and some others; about 4.1% of the full set was active somewhere.
# DAX1 inh-1 = blocks DAX1 repression of SF-1 activated StAR promoter. HEK293T StAR-luciferase reporter, SF-1/DAX-1 repression relief. inhibition, % at 6.8 µM. 370,000 tested, 1.1% active. AID 652010;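 active means inhibition above the mean over all tested compounds plus 3 SD, cut at about 3.6% in these data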;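 further: 0% = DAX-1 cells with DMSO and 100% = cells lacking DAX-1 with DMSO; higher inhibition means more luminescence from relief of DAX-1 repression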
# hcDAF-12 act = activates DAF-12 receptor from parasite H. contortus; HEK293 hcDAF-12 lit1-tk-luc reporter, luminescence; 0% DMSO, 100% Δ7-dafachronic acid; activation, % at 6.8 µM; 370,000 tested, 1.4% active; AID 652067;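 active means activation above the mean of all tested compounds plus 3 SD, cut at about 5.5% in these data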;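 further: 100% = response to 3 µM Δ7-dafachronic acid high control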
# ssDAF12 agonist = S. stercoralis DAF-12 activation, primary screen. HEK293 ssDAF-12/GRIP1 lit1-tk-luc reporter, luminescence; % of 3 µM dafachronic acid response. AID 652126. 370,000 tested, 1% active. activation, % at 6.8 µM;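 active means activation above the mean over all tested compounds plus 3 SD, cut at about 0.9% in these data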;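 further: 0% = DMSO-only wells and 100% = 3 µM delta7-dafachronic acid wells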
# DAX1 inh-2 = inhibits human nuclear receptor DAX1. HEK293 Gal4-DAX1 luciferase reporter, luminescence. 340,000 tested, 0.99% active. inhibition, % at 6.75 µM. P51843;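 active means inhibition above the mean over all tested compounds plus 3 SD, cut at about 4.2% in these data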;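 further: 0% = DAX1-transfected cells with DMSO and 100% = empty-vector control cells with DMSO; inhibition shows as a rise in luminescence from relieved DAX1 repression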
# Target sequence (P51843 207-470 limits assumed): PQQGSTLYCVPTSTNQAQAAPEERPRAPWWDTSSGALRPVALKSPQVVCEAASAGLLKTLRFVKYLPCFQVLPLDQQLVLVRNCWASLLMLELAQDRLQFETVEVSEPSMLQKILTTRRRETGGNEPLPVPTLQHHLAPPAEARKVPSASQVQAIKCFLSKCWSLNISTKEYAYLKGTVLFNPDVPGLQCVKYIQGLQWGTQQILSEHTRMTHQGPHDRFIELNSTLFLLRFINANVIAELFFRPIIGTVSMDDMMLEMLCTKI
# hgDAF-12 ag = hgDAF-12 agonism, primary luciferase screen; HEK293 GAL4-hgDAF12 UAS-luciferase reporter, agonist luminescence; normalized to butyrate control; 370,000 tested, 1.8% active; activation, % at 6.8 µM;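 active means activation above a cutoff set at the mean of all screened compounds plus 3 SD, cut at about 10% in these data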;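 further: 0% = DMSO wells and 100% = sodium butyrate wells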
# Numbers without * were called inactive; . = no result given.
SMILES,DAX1 inh-1,hcDAF-12 act,ssDAF12 agonist,DAX1 inh-2,hgDAF-12 ag
Cc1cc(C)cc(NC(=O)O[C@@H]2CC[C@@]34CCCN3C(=O)CCC[C@H]4C2)c1,.,-3,-2,.,-4
Cc1cc(C(=O)N/N=C/c2c[nH]c3ccccc23)c(C)o1,1,3,1,1,8
COc1cc(O)cc2occ(-c3ccc(O)cc3)c(=O)c12,0,0,-1,2,1
Cc1ccc(OCCCCCN2CCOCC2)c(Cl)c1,0,0,0,4.9*,3
CO/N=C/C(NC(=O)c1ccc(C(F)(F)F)cc1)C(=O)OC (stereo unspecified),1,-2,-1,-1,-2
c1ccc(C2=NC(c3ccccc3)CC2)cc1 (stereo unspecified),0,0,0,1,5
COc1ccc(-c2cc(CNc3nc4cc(-c5ccccc5C)sc4c(=O)n3C)on2)cc1,4.3*,1,0,.,8
CCN(CC)C(=O)C(C)N(C#N)c1nc(C)cc(C)n1 (stereo unspecified),0,6.3*,-1,-2,2
COc1ccc(C(=O)Nc2ccncc2)c(OC)c1,0,-1,-1,1,0
O=C(OCc1cn(Cc2c(F)cccc2F)nn1)N1CCCC1,0,-3,-1,.,-1
COc1cccc(NC(=O)COC(=O)c2c(F)cccc2F)c1,-1,-1,-1,1,-2
COc1ccc2c(c1)CC/C2=N\OC(=O)c1ccccc1C,1,2,2.1*,2,9
CC(Cl)C(=O)N1CCC(C(=O)NCC2COc3ccccc3O2)CC1 (stereo unspecified),0,0,-1,.,3
CCc1ccc2oc(-c3ccc(OC)cc3)cc(=Nc3c(C)n(C)n(-c4ccccc4)c3=O)c2c1,6.5*,9.1*,0,0,17*
O=C(O)C1(c2ccccc2)CCN(S(=O)(=O)c2ccccc2)CC1,0,0,1.0*,0,0
COC(=O)c1ccc(NC(=S)Nc2ccccn2)cc1,2,2,0,3,12*
O=C(Nc1nnc(CC(c2ccccc2)c2ccccc2)s1)c1ccco1,-1,-1,-1,4.5*,-2
CC(C)NC(=O)/C(C#N)=C/c1ccc(N(C)C)o1,0,-1,-2,5.0*,3
COc1ccc(Cc2c(-c3ccccc3)nc3ccc(C)cn23)c(C)c1,3.9*,2,1.5*,.,14*
S=C1c2ccccc2CN1c1ccccc1,0,6.0*,-1,1,5
O=C(Nc1ccc(C(F)(F)F)cc1)OC1CC2CC1[C@H]1CCCCN1C2 (stereo partly specified),-1,-1,-1,.,3
C[C@@H]1COc2cc(Br)ccc2S(=O)(=O)N1Cc1cn(CCC2OCCCO2)nn1,0,-2,-2,.,-4
COc1nc(OC)nc(N2CCC(C(=O)N(C)Cc3ccco3)CC2)n1,1,-3,-1,.,-2
COCCn1c(SCC(=O)Nc2ccc(NC(C)=O)cc2)nc2c([nH]c3ccccc32)c1=O,-2,5,0,0,3
CCS(=O)(=O)N1CCN(Cc2ccccc2OC)CC1,1,1,1.2*,0,-1
SMILES,DAX1 inh-1,hcDAF-12 act,ssDAF12 agonist,DAX1 inh-2,hgDAF-12 ag
Cc1ccccc1C(=O)Nc1nnc(SCC(=O)NCc2ccco2)s1,8.0*,5.9*,0,1,12*
O=C(Nc1ccsn1)c1ccc(Cl)cc1Cl,0,1,-1,4.5*,12*
CC1CC(=O)c2cnc(Nc3cccc(C(F)(F)F)c3)nc2C1 (stereo unspecified),0,0,-1,3,0
CCN(CC(=O)Nc1c(F)cccc1F)C(=O)c1cc(C)nc2ccccc12,-1,2,1.0*,1,0
CCOc1ccc(N(CC(=O)NCc2ccc(F)cc2)S(=O)(=O)c2c(C)noc2C)cc1,-1,-2,-1,1,-2
Fc1ccc(NC(=S)NN=Cc2ccccc2Cl)cc1,0,2,-1,4,10
Cc1cc2nc(-c3cccc(Br)c3)c(Cc3cccc(Cl)c3)n2c(C)c1Br,1,2,-1,.,0
Nc1ccc(Cl)c[n+]1Cc1cccc2cccnc12,-1,5.8*,0,-1,-2
CNc1ccc(-c2cccc(C(C)=O)c2)cn1,0,1,-1,.,5
COc1ccc(NC(=S)N2CCN(Cc3cccc(F)c3)CC2)c(OC)c1,0,0,-2,5.0*,-1
Cc1cc(NCc2ccccc2)n2ncc(-c3ccccc3)c2n1,4.1*,4,0.9*,2,9
CCOC(=O)CNC(=O)c1c2c(nc3ccccc13)CCCC2,1,1,1.0*,0,-2
CC1(C)CC(=O)C(CC(=O)NC2CCCc3ccccc32)C(=O)C1 (stereo unspecified),0,-1,-1,6.1*,-1
CCOC(=O)[C@@]12CN(C(=O)OC(C)(C)C)CC=C1N(Cc1ccc(OC)cc1)C(=O)[C@H]2CC(=O)N1CCCCC1,0,-3,-1,.,-3
COc1ccc(NC(=O)Nc2cc(C)ccc2OC)cc1,0,-2,-2,0,2
COc1ccc(C(C)=O)cc1COC(=O)Cc1n[nH]c(=O)c2ccccc12,1,0,-1,5.3*,1
CCON1C(=O)C(C)(C)N(OCC)C(=O)C1(C)C,0,-3,-1,1,0
COc1ccc(N/C=C\C(=O)c2ccc3ccccc3c2)cc1,0,0,-1,-1,1
O=C(Oc1ccccc1N1C(=O)C2CC=CCC2C1=O)c1ccc(Br)cc1 (stereo unspecified),1,1,1.2*,0,0
CCOc1ncccc1C(=O)OCC(=O)c1ccccc1Br,0,-2,1.2*,2,-1
CC(/C=C/C=C/c1ccccc1)=N\NC(=O)c1cccnc1,-1,0,-1,4.5*,6
O=C(Nc1ccc(Cl)cn1)c1ccc(Oc2ccccc2)cc1,2,4,0,1,13*
Cc1ccc2c3c(c(SCC(=O)Nc4nonc4C)nc2c1)CCCC3,0,-1,-1,1,11*
CC1=NN(C(N)=S)C(=O)C1N=Nc1ccc(O)cc1 (stereo unspecified),0,-1,-2,2,-2
CCc1nc2ccccc2c(=O)n1NC(=O)c1c(O)c2ccccc2[nH]c1=O,0,0,-1,4.9*,-2
O=C(NCc1ccc(Cl)cc1)O[C@H]1CC[C@@]23CCCN2C(=O)CCC[C@H]3C1,.,-1,-2,.,1
CN1[C@H](Cc2ccccc2)COc2cccc(F)c2S1(=O)=O,-1,-3,0,.,-1

# Compound activity from PubChem.
